Bioassay records deposited in PubChem BioAssay by National Center for Advancing Translational Sciences (NCATS).
PLK1 PBD inh = blocks phosphopeptide binding to human PLK1 polo-box domain | 360,000 tested, 2.8% active | Potency, µM, for inactives: max response, negative = inhibition, hits mostly inhibitors | Plk1 PBD binding of FITC phosphopeptide, fluorescence polarization; note: potency is the fitted concentration of half-maximal effect; series mostly up to about 57 µM; % is set by controls: 0 for no effect and ±100 for the full control effect; nearly all actives have a fitted effect of over 65% in size
VDR inh = inhibitors of human vitamin D receptor; P11473; VDR-SRC2-3 peptide fluorescence polarization, 2 h; Potency, µM, inactives show max response, negative = inhibition, most hits filed as inhibitors; 400,000 tested, 0.93% active; AID 504847; note: potency is the fitted concentration of half-maximal effect; % is set by controls: 0 for no effect and ±100 for the full control effect
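FP read-out; VDR + SRC2-3 coactivator peptide; 23 nl compound by pintool; 2 h RT incubation; reagents held at 4 deg C, protected from light.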
TCR activator = activators of T cell receptors | primary human leukocytes, anti-CD3, IL-2 HTRF, 48 h | Potency, µM (titrated, usually from 9.22 µM), inactives show top-dose activation of IL-2 secretion, usual class: activators | 330,000 tested, under 10 active | AID 504894; note: % of control where 0% means no effect
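TCR engagement came from a-CD3 beads alone, with compounds added to primary human leukocytes for 48 hr. Secreted IL-2 bridged europium cryptate- and d2-labelled anti-IL-2 antibodies, giving FRET emission at 665nm after 320nm excitation.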
PI5P4K alpha inh = blocks human PI5P4K alpha kinase activity. PI5P4Kalpha enzyme, ADP-Glo luminescence, 60 min; stronger effect = lower value. max response, %. 330,000 tested, 1.2% active. AID 652105; active = max response of -50% or lower; inconclusive = between -30% and -50%; inactive = -30% or higher; note: value at the top dose of about 77 µM; % is set by controls: 0 for no effect and ±100 for the full control effect
Target sequence (P48426 whole entry, looked up): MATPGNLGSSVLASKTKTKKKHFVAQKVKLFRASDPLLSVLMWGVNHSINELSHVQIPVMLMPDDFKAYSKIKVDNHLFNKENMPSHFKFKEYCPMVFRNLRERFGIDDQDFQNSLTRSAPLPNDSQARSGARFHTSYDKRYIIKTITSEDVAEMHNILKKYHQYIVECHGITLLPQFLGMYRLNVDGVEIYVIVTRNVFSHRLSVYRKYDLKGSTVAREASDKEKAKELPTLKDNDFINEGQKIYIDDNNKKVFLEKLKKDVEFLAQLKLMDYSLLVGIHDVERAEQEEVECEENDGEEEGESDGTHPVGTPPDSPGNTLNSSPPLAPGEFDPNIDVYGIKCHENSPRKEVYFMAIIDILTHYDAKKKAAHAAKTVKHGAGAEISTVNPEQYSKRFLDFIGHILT
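Human PI5P4Kalpha with substrate in 0.038 M HEPES pH 7.4, 0.28 mM EGTA, 0.1% CHAPS, 5% DMSO; reaction started with 5 microM ATP (final), 60 min at room temperature. ADP formed read by ADP-Glo luminescence.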
FEN1 inhibitor = human FEN1 inhibition. Potency, µM (doses to about 114 µM), inactives show at the top dose activity change, negative = inhibition, most hits filed as inhibitors. 390,000 tested, 0.35% active. P39748. AID 588795. Recombinant FEN1 flap cleavage, fluorescence, 15 min; note: potency is the fitted concentration of half-maximal effect; % is set by controls: 0 for no effect and ±100 for the full control effect; nearly all actives have a fitted effect of over 65% in size
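FEN1 at 10 nM, compound pretreatment for 15 min (room temperature), 50 nM final substrate to initiate; endpoint reads at 0 and 15 min; DMSO-only plates used as vehicle background.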
WRN helicase inh = inhibitors of human WRN helicase | Q14191 | WRN helicase unwinding, fluorescent forked duplex, kinetic | Potency, µM (doses to about 114 µM), inactives show top-dose activity change, negative = inhibition, usual class: inhibitors | 360,000 tested, 0.46% active; note: potency is the fitted concentration of half-maximal effect; % is set by controls: 0 for no effect and ±100 for the full control effect; nearly all actives have a fitted effect of over 55% in size
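WRN at 20 nM final preincubated with compound 15 min at room temperature; reaction started with 100 nM fluorophore/quencher forked duplex oligonucleotide and 2 mM ATP final. Unwinding followed kinetically by red fluorescence (ex 525, em 598 nm).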
Numbers without * were called inactive; [ ] = remark or other dose. The list is not random: actives were taken first. Their share in the collection is about 3.7%. Unless noted, calls come from the whole dose curve; as a rule, active = well fitted curve in the direction sought with a large enough effect; inconclusive = small, poorly fitted or top-dose-only effect, or another doubt; inactive = no such curve, though single readings can be large; an effect the other way counts as inactive or inconclusive.

`Cc1ccc(C(=O)Nc2cc(-c3nc4ncccc4o3)ccc2C)c(C)c1` gave VDR inh 0% and FEN1 inhibitor 15%.
For CSc1nc(C)c(C(=O)C[n+]2ccccc2C)cc1C#N the results were PLK1 PBD inh 15µM*, VDR inh -16%, TCR activator -2%, PI5P4K alpha inh -22, FEN1 inhibitor -1% and WRN helicase inh 1%.
Screening O=C(Nc1ccc2nc(-c3ccco3)c(-c3ccco3)nc2c1)NC1CC1 returned PLK1 PBD inh inconclusive, VDR inh 71µM*, TCR activator 3%[46.1 µM], PI5P4K alpha inh -75*, FEN1 inhibitor 50µM* and WRN helicase inh 10µM*.
COc1ccc(CNC(=O)Nc2ccccc2)cc1 was read as PLK1 PBD inh 12µM*, VDR inh inconclusive, TCR activator -2%, PI5P4K alpha inh -22, FEN1 inhibitor 0% and WRN helicase inh 7%.
O=C(CSc1cccc[n+]1[O-])c1cccs1 was read as PLK1 PBD inh 24µM*, VDR inh 7%, TCR activator 1%, PI5P4K alpha inh 5, FEN1 inhibitor 2% and WRN helicase inh -5%.
CCCC(=O)N1c2nc(C(C)C)nn2C2(CCCCC2)[C@@H]2CCCC[C@@H]21 was read as VDR inh 2% and FEN1 inhibitor -3%.
`Nc1ccc(N2CCOCC2)c2nonc12` gave PLK1 PBD inh -4%, VDR inh 89µM*, TCR activator -2%, PI5P4K alpha inh -21, FEN1 inhibitor inconclusive and WRN helicase inh -21%.
For C=C1NC(=O)c2cc(CN(C)c3ccc(C(=O)N[C@@H](CCC(=O)O)C(=O)O)s3)ccc2N1 the results were VDR inh 2%.
O=C(O)c1ccccc1NC(=S)NC(=O)c1sc2ccccc2c1Cl was read as PLK1 PBD inh 12µM*, VDR inh inconclusive, TCR activator 7%, PI5P4K alpha inh inconclusive, FEN1 inhibitor -9% and WRN helicase inh 6%.
`CCN1CCc2c(sc(NC(=S)NC(=O)c3ccco3)c2C(N)=O)C1` gave PLK1 PBD inh 24µM*, VDR inh -11%, TCR activator 8%, PI5P4K alpha inh -10, FEN1 inhibitor -7% and WRN helicase inh 10%.
`COc1cccc([C@@H]2Oc3ccc(OC)cc3C[C@H]2OC(=O)Nc2cc(OC)c(OC)c(OC)c2)c1` gave VDR inh -1%.
CNC(=S)NNC(=O)c1ccc(=O)n(Cc2cccc(C(F)(F)F)c2)c1 was read as PLK1 PBD inh 3µM*, VDR inh -10%, TCR activator 3%, PI5P4K alpha inh inconclusive, FEN1 inhibitor -1% and WRN helicase inh -6%[57.1 µM].
COc1ccc(NC(=O)C(=O)NCCCn2ccnc2)cc1 was read as PLK1 PBD inh -8%, VDR inh -5%, TCR activator -4%, PI5P4K alpha inh 4, FEN1 inhibitor 1% and WRN helicase inh -5%.
NC(=O)N/N=C/c1coc2ccc(O)cc2c1=O was read as PLK1 PBD inh -7%, VDR inh -12%, TCR activator 0%, PI5P4K alpha inh -22, FEN1 inhibitor 16% and WRN helicase inh -5%.
Screening O=C(O)c1cccc(N2C(=O)C3CC=C(Cl)CC3C2=O)c1 (centres undefined) returned PLK1 PBD inh 24µM*, VDR inh inconclusive, TCR activator -3%, PI5P4K alpha inh 0, FEN1 inhibitor -17% and WRN helicase inh -27%[57.1 µM].
`CC1=NN(C(N)=S)C(=O)C1N=Nc1c(Cl)cc([N+](=O)[O-])cc1Cl` (centres undefined) gave PLK1 PBD inh inconclusive, VDR inh inconclusive, TCR activator -3%, PI5P4K alpha inh -57*, FEN1 inhibitor -4% and WRN helicase inh -19%.
CC(Sc1nc(C(C)(C)C)cc(-c2ccccc2)c1C#N)C(=O)Nc1ccccc1 (centres undefined) was read as PLK1 PBD inh 12µM*, VDR inh inconclusive, TCR activator -8%[46.1 µM], PI5P4K alpha inh -14, FEN1 inhibitor -15% and WRN helicase inh -36%.
`CCCCC(=O)NC(c1ccc(Cl)cc1Cl)c1ccc2cccnc2c1O` (centres undefined) gave PLK1 PBD inh 3.4µM*, VDR inh inconclusive, TCR activator 10%, PI5P4K alpha inh inconclusive, FEN1 inhibitor inconclusive and WRN helicase inh -3%[11.6 µM].
`CCOc1ccccc1CNC(=O)CCc1c(C)nn(-c2ccc(N3CCCC3)nn2)c1C` gave VDR inh -3% and FEN1 inhibitor -6%.
CCc1ccc(NC(=O)Cc2ccc(-n3cccc3)cc2)cc1 was read as PLK1 PBD inh -1%, VDR inh 2%, TCR activator -6%[46.1 µM], PI5P4K alpha inh 4, FEN1 inhibitor 11% and WRN helicase inh -7%.
For Cc1nn(CC(=O)N2CCN(c3cccc(Cl)c3)CC2)c(=O)c2c1sc1ccccc12 the results were VDR inh 17% and FEN1 inhibitor -10%.
Screening C=CCOc1ccc(C(c2c(O)nc(SC)[nH]c2=O)c2c(O)nc(SC)[nH]c2=O)cc1 returned PLK1 PBD inh 12µM*, VDR inh 22µM*, TCR activator 0%, PI5P4K alpha inh -26, FEN1 inhibitor -3% and WRN helicase inh inconclusive.
`O=C(NCC1CCCO1)c1cc(-c2ccco2)nc2ccccc12` (centres undefined) gave PLK1 PBD inh inconclusive, VDR inh -8%, TCR activator 2%, PI5P4K alpha inh inconclusive, FEN1 inhibitor -4% and WRN helicase inh -28%.
Screening COc1ccc(OC)c(NC(=O)CCNS(=O)(=O)c2ccc3c(c2)CC(C)N3C(C)=O)c1 (centres undefined) returned PLK1 PBD inh 3%, PI5P4K alpha inh 4 and WRN helicase inh 17%.
COc1cccc(N2CCN(c3ncc4c(n3)CCN(Cc3ccc(Br)cc3)C4)CC2)c1 was read as VDR inh 11% and FEN1 inhibitor -4%.
Screening Cc1ccc(-c2nc3cc(Cl)ccc3o2)cc1NC(=O)COc1ccccc1C returned FEN1 inhibitor -26%.
Screening COCCn1c(=S)[nH]c2cc(C(=O)NC(C)C)ccc2c1=O returned PLK1 PBD inh -11%, VDR inh -17%, TCR activator -1%, PI5P4K alpha inh 0, FEN1 inhibitor -4% and WRN helicase inh -3%.
Screening COc1ccccc1N1C(=O)CC(Sc2nc(C)cc(C)n2)C1=O (centres undefined) returned PLK1 PBD inh -7%, VDR inh 7%, TCR activator 2%, FEN1 inhibitor -8% and WRN helicase inh -8%.
O=C(OC(C(=O)Nc1ccc(Cl)cc1C(F)(F)F)c1ccccc1)c1c(Cl)cccc1Cl (centres undefined) was read as PLK1 PBD inh 30µM*, VDR inh inconclusive, TCR activator -4%[46.1 µM], PI5P4K alpha inh -6, FEN1 inhibitor -14% and WRN helicase inh -20%.
Screening Cc1nccn1CCCN1C(=O)OC2(CCCCC2)C1(C)O (centres undefined) returned PLK1 PBD inh 21µM*, VDR inh -5%, TCR activator 0%[46.1 µM], PI5P4K alpha inh -15, FEN1 inhibitor 5% and WRN helicase inh 14%.
